# Compounds without any hit were thinned out: in the full panel of roughly 83,000, 20% have a hit.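 Treatment: one concentration, 48 hours, 96-well format. Scoring: percent growth, with anything below 10 considered active.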 Active and inactive are the calls of the source.
# Columns and labels:
# Experiment in all cases: NCI-60 one-dose screen, 48 h (100 = growth as untreated, 0 = no growth, -100 = all killed)
# Conditions in all cases: 10 µM unless noted
# DU-145 prostate = tested on: DU-145 prostate
# K-562 leukemia = tested on: K-562 leukemia
# MALME-3M melanoma = tested on: MALME-3M melanoma
# MDA-MB-231 breast = tested on: MDA-MB-231 breast
# RXF 393 renal = tested on: RXF 393 renal
# SF-268 CNS = tested on: SF-268 CNS
# SF-295 CNS = tested on: SF-295 CNS
# SF-539 CNS = tested on: SF-539 CNS
# UACC-257 melanoma = tested on: UACC-257 melanoma
# M14 melanoma = tested on: M14 melanoma
SMILES,growth (DU-145 prostate),growth (K-562 leukemia),growth (MALME-3M melanoma),growth (MDA-MB-231 breast),growth (RXF 393 renal),growth (SF-268 CNS),growth (SF-295 CNS),growth (SF-539 CNS),growth (UACC-257 melanoma),growth (M14 melanoma)
Cc1ccc(C)c(NC2=C(Cl)C(=O)c3nc(C)ccc3C2=O)c1,-76.4% (active),1.06% (active),-52.4% (active),-14.5% (active),-43.5% (active),-1.66% (active),-24.1% (active),-95.1% (active),-87.7% (active),-55.8% (active)
O=C(/C=C/C=C/c1csc(Br)n1)NO,94.3% (inactive),73% (inactive),85.2% (inactive),106% (inactive),95.2% (inactive),102% (inactive),107% (inactive),83.2% (inactive),79.8% (inactive),94.6% (inactive)
CC(=O)OCCCCN1C=C/C(=C\C(=O)n2ccc3ccccc32)c2ccccc21,109% (inactive),90.6% (inactive),106% (inactive),86.6% (inactive),115% (inactive),103% (inactive),103% (inactive),100% (inactive),112% (inactive),101% (inactive)
Cn1ncc2ncc(-c3ccc4ncc(C#N)c(N5CCc6cc(F)c(Cl)cc65)c4c3)cc21,30% (inactive),39.7% (inactive),39.5% (inactive),26.7% (inactive),-17.4% (active),49.7% (inactive),22.9% (inactive),27.1% (inactive),54.9% (inactive),44.9% (inactive)
Clc1ccc2[nH]cc(-c3nn4cc(-c5ccncc5)nc4s3)c2c1,53.1% (inactive),49% (inactive),26.9% (inactive),50.8% (inactive),79% (inactive),39.1% (inactive),71% (inactive),25.8% (inactive),90.7% (inactive),67.7% (inactive)
NS(=O)(=O)c1ccc(Nc2nc(N/N=C/c3ccc4c(c3)OCO4)nc(Nc3ccccc3)n2)cc1,41% (inactive),33.2% (inactive),58.6% (inactive),59.6% (inactive),22.4% (inactive),42.6% (inactive),64.5% (inactive),16.7% (inactive),84.6% (inactive),38.7% (inactive)
COc1ccc(OC)c(CCn2cncc2-c2c[nH]c3ccc(Cl)cc23)c1,60.5% (inactive),15.8% (inactive),45.9% (inactive),62.6% (inactive),62.8% (inactive),50.5% (inactive),28.9% (inactive),71.6% (inactive),23% (inactive),48.4% (inactive)
N#Cc1c(-c2cccs2)cc(-c2cnccn2)nc1SCC(=O)N/N=C/c1cccs1,37.3% (inactive),63.2% (inactive),39.2% (inactive),40.3% (inactive),-1.38% (active),53.7% (inactive),48.8% (inactive),9.8% (active),53.9% (inactive),57.4% (inactive)
Cc1c(C(=O)/C=C/c2ccc(Cl)cc2)nnn1-c1ccc2oc(=O)ccc2c1,104% (inactive),83.4% (inactive),98.8% (inactive),94% (inactive),86.5% (inactive),102% (inactive),88.9% (inactive),99.5% (inactive),99.9% (inactive),95.6% (inactive)
CC[C@H](CC[C@@H](C)[C@H]1CC[C@H]2[C@@H]3CC(=O)C4=CC(=O)/C(=C/c5ccc([N+](=O)[O-])cc5)C[C@]4(C)[C@H]3CC[C@]12C)C(C)C,104% (inactive),81.4% (inactive),101% (inactive),98.2% (inactive),120% (inactive),108% (inactive),97.1% (inactive),97.3% (inactive),110% (inactive),89.7% (inactive)
Oc1ccc(-c2nc3ccc(/C(=N\N=C\c4ccc(Cl)cc4)c4ccccc4)cc3[nH]2)cc1,88.3% (inactive),70.8% (inactive),101% (inactive),91.1% (inactive),93.5% (inactive),90.9% (inactive),82.6% (inactive),87% (inactive),92% (inactive),63.5% (inactive)
Cc1ccc2c(n1)C(=O)C(Cl)=C(Nc1cccc(C)c1C)C2=O,-11% (active),-2.38% (active),-5.61% (active),-1.12% (active),7.14% (active),2.79% (active),-52.6% (active),-55.9% (active),-77.5% (active),-29.2% (active)
COc1ccc(NC(=O)CCCCCCNC(=O)C(O)(O)C(F)(F)F)cc1,28.7% (inactive),21.7% (inactive),18.8% (inactive),59.5% (inactive),0.972% (active),56.5% (inactive),24.3% (inactive),48.7% (inactive),48.7% (inactive),49.6% (inactive)
Cc1ccc(C(=O)CSc2nc3ccccc3c(=O)n2C)cc1,95.3% (inactive),68.8% (inactive),107% (inactive),80% (inactive),101% (inactive),94.5% (inactive),88.6% (inactive),93.4% (inactive),93.2% (inactive),94.3% (inactive)
CN1CCN(Cc2ccc(NC(=O)c3cncc(C#Cc4cnc5ccc(O[C@@H]6CCOC6)nn45)c3)cc2C(F)(F)F)CC1,-91.1% (active),-12.6% (active),-89.6% (active),-73.2% (active),-79.1% (active),-68.3% (active),-88.5% (active),-89% (active),-74.6% (active),-86.3% (active)
NCCNC(=O)c1cccc(COc2ccccc2NC(=O)c2cc(Br)c(Br)[nH]2)c1,96.3% (inactive),-16.3% (active),98.9% (inactive),91.4% (inactive),93.4% (inactive),61.9% (inactive),88.3% (inactive),96.2% (inactive),116% (inactive),102% (inactive)
O=C1Nc2ccccc2/C1=N\c1nnc(-c2ccccc2)o1,107% (inactive),103% (inactive),89.7% (inactive),82.9% (inactive),92% (inactive),98.1% (inactive),92.8% (inactive),97.8% (inactive),100% (inactive),95.9% (inactive)
CN(C)CCCOc1ccc(C(=C(c2ccccc2)C2CCCC2)c2ccc(OCCCN(C)C)cc2)cc1,-99% (active),-4.67% (active),-89.6% (active),-86.4% (active),-83.1% (active),-81.9% (active),-82% (active),-89.4% (active),-88.7% (active),-80.7% (active)
CCNC(=O)Oc1ccc(/C(=C(/C)c2ccc(OC)cc2)c2ccc(OCCN3CCCCCC3)cc2)cc1,76% (inactive),2.3% (active),-3.44% (active),46.8% (inactive),12.3% (inactive),64% (inactive),-20.9% (active),18.4% (inactive),-32.4% (active),-73.3% (active)
COC(=O)[C@@H](Cc1c[nH]c2ccccc12)NC(=O)CCCCOc1cc(O)c2c(=O)cc(-c3ccccc3)oc2c1,93.3% (inactive),83.6% (inactive),94.3% (inactive),81.7% (inactive),76.8% (inactive),84.2% (inactive),91.2% (inactive),90.3% (inactive),97.1% (inactive),97.2% (inactive)
O=C(Nc1ccc(Cl)c(C(F)(F)F)c1)Nc1ccc2c(ccn2C(=O)c2cccc(F)c2)c1,24.5% (inactive),11.4% (inactive),56% (inactive),87% (inactive),28.7% (inactive),55.4% (inactive),5.17% (active),66.7% (inactive),60.6% (inactive),56.2% (inactive)
O=C(CCCCCCN1CC(=O)N2[C@@H](c3ccc(Cl)s3)c3[nH]c4ccccc4c3C[C@H]2C1=O)NO,57.9% (inactive),27.5% (inactive),21.9% (inactive),43.8% (inactive),37.7% (inactive),81.6% (inactive),37.1% (inactive),40.9% (inactive),53.4% (inactive),51.8% (inactive)
COc1cc(C(C)=C(c2ccc(OCCN(C)C)cc2)c2ccc(OCCN(C)C)cc2)ccc1F,102% (inactive),93.3% (inactive),92.6% (inactive),102% (inactive),90.6% (inactive),98.5% (inactive),100% (inactive),101% (inactive),111% (inactive),110% (inactive)
Clc1ccc(CSc2nnc(-c3ccc(Cl)cc3)n2-c2ccccc2)cc1,95.8% (inactive),91.3% (inactive),86.3% (inactive),77.7% (inactive),57.1% (inactive),70.2% (inactive),78.4% (inactive),65.1% (inactive),87.6% (inactive),85.4% (inactive)
O=C(/C=C/c1cccc(C(F)(F)F)c1)Nc1cccc(C(F)(F)F)c1,30.1% (inactive),23.2% (inactive),84.7% (inactive),108% (inactive),88.7% (inactive),70.7% (inactive),10.5% (inactive),97.1% (inactive),87.5% (inactive),56.8% (inactive)
Cc1nc(/N=C(N)/N=C(\N)c2cccc(Br)c2)sc1C,57.9% (inactive),15.9% (inactive),62% (inactive),76.5% (inactive),56.9% (inactive),80% (inactive),8.89% (active),37.8% (inactive),88.3% (inactive),47.1% (inactive)
